In PubChem BioAssay (EPA / NIEHS) one finds outcome and AC50 data, which are given here for eight molecules.

Records with an inconclusive call do not appear. Activity calls are given as the source filed them. The calls were made as follows, unless noted: active = hit-call score of the fitted dose curve at least 0.9, where 1 is the maximum; inactive = score below 0.9.

A short description of assay [1]: ATG_PBREM_CIS: Attagene CIS-FACTORIAL HepG2 Assay for human Phenobarbital-responsive Enhancer Module (PBREM) (AID 2282955). To be noted: HepG2 PBREM cis-reporter, Attagene multiplexed transcription; actives raise or lower the signal. A digest of the protocol:
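HepG2 cells transiently transfected with multiple cis-regulated reporter units measure endogenous transcription factor activity; 24 h compound exposure. Reporter mRNA quantified by RT-PCR, fluorescent labelling, HpaI digestion and capillary electrophoresis; bidirectional fit versus DMSO.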

Assay [2] deals with Paired box protein Pax-6 (Homo sapiens) (UniProt P26367). Kind of assay: ATG_Pax6_CIS: Attagene CIS-FACTORIAL HepG2 Assay for human Paired Box 6 (PAX6) (AID 2282956). To be noted: HepG2 CIS-FACTORIAL PAX6 reporter transcription, RNA readout; actives raise or lower the signal. The essentials: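 Multiplexed cis-reporter HepG2 system; 24 h treatment; reporter mRNA read by RT-PCR/CE fluorescence; bidirectional fit vs DMSO.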

The nature of assay [3]: ATG_PXRE_CIS: Attagene CIS-FACTORIAL HepG2 Assay for human Pregnane X Receptor Element (PXRE) (AID 2282957). To be noted: HepG2 Attagene CIS-FACTORIAL PXRE reporter, mRNA; actives raise or lower the signal. The essentials:
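HepG2 cells transiently transfected with cis-element-driven multiplexed reporter units; after 24 h chemical exposure, reporter mRNA measured by RT-PCR, 6-FAM labelling, HpaI digestion and capillary electrophoresis. Bidirectional fitting relative to DMSO.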

The nature of assay [4]: ATG_PPRE_CIS: Attagene CIS-FACTORIAL HepG2 Assay for human Peroxisome Proliferator-activated Response Element (PPRE) (AID 2282958). Particulars: HepG2 PPRE cis-element reporter, Attagene transcription factor profiling; actives raise or lower the signal. The essentials:
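HepG2 cells are transiently transfected with multiplexed cis-promoter reporter units to report endogenous PPAR activity. After 24 h dosing, reporter mRNA is read by RT-PCR and capillary electrophoresis. Fitting is bidirectional against DMSO.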

Assay [5] in a line: ATG_RORE_CIS: Attagene CIS-FACTORIAL HepG2 Assay for human RAR-related Orphan Receptor Element (RORE) (AID 2282959). To be noted: HepG2 Attagene cis-factorial RORE reporter, mRNA; actives raise or lower the signal. The essentials: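 HepG2 cells carrying transiently transfected cis-regulated reporter units; RORE-driven reporter mRNA quantified 24 h post-dosing by RT-PCR, 6-FAM primer extension, HpaI digestion and capillary electrophoresis. Bidirectional fit versus DMSO.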

Assay [6] is described as follows: ATG_Sox_CIS: Attagene CIS-FACTORIAL HepG2 Assay for human SRY-box transcription factor (SOX) (AID 2282960). To be noted: HepG2 Attagene cis-factorial SOX reporter, mRNA; actives raise or lower the signal. A digest of the protocol:
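HepG2 cells transiently transfected with multiple cis-regulated reporter units, then dosed for 24 h. Reporter mRNA quantified by RT-PCR, fluorescent labelling, HpaI digestion and capillary electrophoresis; bidirectional fit versus DMSO.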

Assay [7] addresses Transcription factor Sp1 (Homo sapiens) (UniProt P08047). Kind of assay: ATG_Sp1_CIS: Attagene CIS-FACTORIAL HepG2 Assay for human Specificity Protein 1 (Sp1) (AID 2282961). To be noted: HepG2 Sp1 cis-reporter transcription, actives raise or lower the signal. The essentials: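 HepG2 cells transiently transfected with multiplexed cis-regulated reporter constructs, chemical exposure 24 h. Reporter mRNA quantified by RT-PCR with capillary electrophoresis; bidirectional fit relative to DMSO.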

A short description of assay [8]: ATG_SREBP_CIS: Attagene CIS-FACTORIAL HepG2 Assay for human Sterol Regulatory Element Binding (SREBP) (AID 2282962). To be noted: HepG2 Attagene cis-factorial SREBP reporter, mRNA; actives raise or lower the signal. The essentials: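 mRNA induction of transfected cis-promoter reporters in HepG2 cells, 24 h post-dose. Detection: RT-PCR with 6-FAM-labelled products, HpaI digest, capillary electrophoresis. DMSO served as negative control and baseline.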

Assay [9] addresses Signal transducer and activator of transcription 3 (Homo sapiens) (UniProt P40763). The assay is described as follows: ATG_STAT3_CIS: Attagene CIS-FACTORIAL HepG2 Assay for human Signal Transducer and Activator of Transcription 3 (STAT3) (AID 2282963). Particulars: HepG2, Attagene cis-factorial STAT3 reporter transcription; actives raise or lower the signal. The essentials:
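HepG2 cells transiently transfected with multiple cis-element-driven reporter units report endogenous transcription factor activity. After 24 h compound exposure, reporter mRNA is measured by RT-PCR, 6-FAM labelling, HpaI digestion and capillary electrophoresis. Fitted bidirectionally versus DMSO.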

Assay [10] is described as follows: ATG_TA_CIS: Attagene CIS-FACTORIAL HepG2 Assay for human TA Basal Promoter (AID 2282964). To be noted: HepG2 Attagene CIS-factorial TA basal promoter reporter; actives raise or lower the signal. The essentials:
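Fluorescence from labelled RT-PCR reporter fragments, separated by capillary electrophoresis, gives the signal. Cells: HepG2 transiently carrying multiple reporter units, 24 h chemical dosing. Gain or loss relative to DMSO.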

Assay [11] is described as follows: ATG_TCF_b_cat_CIS: Attagene CIS-FACTORIAL HepG2 Assay for human T-Cell-Factor with beta-catenin (TCF/b-cat) (AID 2282965). Particulars: HepG2 TCF/beta-catenin cis-reporter transcription, actives raise or lower the signal. A digest of the protocol:
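HepG2, transient MRTU transfection, cis-element-driven reporters (endogenous TFs). 24 h compound exposure. Readout: reporter mRNA by RT-PCR + 6-FAM primer extension, HpaI digest, capillary electrophoresis. Gain/loss fit vs DMSO baseline.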

Assay [12] is described as follows: ATG_TAL_CIS: Attagene CIS-FACTORIAL HepG2 Assay for human TAL Basal Promoter (AID 2282966).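 Also: background control endpoint measuring basal TAL promoter reporter mRNA not a specific factor.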 To be noted: HepG2 Attagene cis-factorial TAL promoter reporter; actives raise or lower the signal. A digest of the protocol: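 HepG2 cells transiently transfected with multiplexed cis-promoter reporter units, dosed 24 h. Reporter mRNA quantified by RT-PCR, 6-FAM labelling, HpaI digestion and capillary electrophoresis; TAL basal promoter serves as background control, fitted bidirectionally versus DMSO.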

Assay [13] can be described thus: ATG_TGFb_CIS: Attagene CIS-FACTORIAL HepG2 Assay for human Transforming Growth Factor (TGF) (AID 2282967). To be noted: HepG2 Attagene CIS TGFb reporter, mRNA transcription; actives raise or lower the signal. A digest of the protocol: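 Bidirectional fitting relative to DMSO gave the endpoint. Underlying data: reporter mRNA from HepG2 cells carrying transiently transfected cis-regulated reporter constructs, harvested 24 h after dosing and analyzed by RT-PCR and capillary electrophoresis.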

Assay [14] deals with X-box-binding protein 1 (Homo sapiens) (UniProt P17861). The assay is described as follows: ATG_Xbp1_CIS: Attagene CIS-FACTORIAL HepG2 Assay for human X-box Binding Protein 1 (XBP1) (AID 2282972). Particulars: HepG2 XBP1 cis-element reporter, Attagene multiplex; actives raise or lower the signal. A digest of the protocol: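 Fluorescence-labelled cDNA fragments from reporter transcripts, separated by capillary electrophoresis, give the signal. Source: HepG2 cells transfected with promoter-driven reporter units, harvested 24 h post-dose. DMSO served as reference for bidirectional curve fitting.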

The target of assay [15] is Androgen receptor (Homo sapiens) (UniProt P10275). Kind of assay: ATG_AR_TRANS: Attagene TRANS-FACTORIAL HepG2 Assay for human Androgen Receptor (AR) (AID 2282973; active = hit-call score of the fitted dose curve at least 0.9, where 1 is the maximum). To be noted: HepG2 Attagene TRANS-FACTORIAL AR reporter transcription. A digest of the protocol:
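HepG2 cells transiently transfected with AR-Gal4 chimera and GAL4-UAS reporter units; chemical exposure 24 h. Reporter mRNA quantified by RT-PCR with fluorescent labelling and capillary electrophoresis; gain-of-signal fitted against DMSO.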

Assay [16] is described as follows: ATG_VDRE_CIS: Attagene CIS-FACTORIAL HepG2 Assay for human Vitamin D Receptor Element (VDRE) (AID 2282968). Particulars: HepG2 VDRE cis-reporter transcription, actives raise or lower the signal. The essentials: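 Transiently transfected HepG2 cells carrying cis-regulated reporter transcription units were exposed for 24 h. Reporter mRNA was measured by RT-PCR with fluorescent labelling and capillary electrophoresis, and fitted in both directions against DMSO.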

Assay [17] deals with Estrogen receptor (Homo sapiens) (UniProt P03372). Kind of assay: ATG_ERa_TRANS: Attagene TRANS-FACTORIAL HepG2 Assay for human Estrogen Receptor alpha (ERa) (AID 2282970; active = hit-call score of the fitted dose curve at least 0.9, where 1 is the maximum). Particulars: HepG2 Attagene TRANS ERa GAL4 reporter, mRNA. The essentials:
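HepG2 cells transiently transfected with multiplexed GAL4-UAS reporter units read out chimeric NR-Gal4 activity. After 24 h compound exposure, reporter mRNA was quantified by RT-PCR, 6-FAM labeling, HpaI digestion and capillary electrophoresis, relative to DMSO.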

The target in assay [18] is Steroid hormone receptor ERR1 (Homo sapiens) (UniProt P11474). The assay is described as follows: ATG_ERRa_TRANS: Attagene TRANS-FACTORIAL HepG2 Assay for human Estrogen-Related Receptor alpha (ERRa) (AID 2282971; active = hit-call score of the fitted dose curve at least 0.9, where 1 is the maximum). To be noted: HepG2 Attagene TRANS reporter, ERRa transactivation. A digest of the protocol: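 HepG2 cells transiently transfected with GAL4-UAS reporter units and chimeric NR-Gal4 constructs; after 24 hour compound incubation, reporter mRNA quantified by RT-PCR, fluorescent labelling and capillary electrophoresis, gain of signal versus DMSO.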

Assay [19] can be described thus: ATG_M_19_TRANS: Attagene TRANS-FACTORIAL HepG2 Assay for M19 Transcription Factor (Internal Marker) (AID 2282974; active = hit-call score of the fitted dose curve at least 0.9, where 1 is the maximum). Particulars: HepG2 Attagene TRANS-FACTORIAL M19 internal marker reporter. The essentials:
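HepG2 transiently transfected with GAL4-UAS multiplex reporter constructs, exposed 24 h; reporter RNA quantified by RT-PCR, 6-FAM labeling, HpaI digestion and capillary electrophoresis; internal background marker fitted upward versus DMSO.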

Sequence of Signal transducer and activator of transcription 3 (Homo sapiens) (P40763 whole entry, looked up): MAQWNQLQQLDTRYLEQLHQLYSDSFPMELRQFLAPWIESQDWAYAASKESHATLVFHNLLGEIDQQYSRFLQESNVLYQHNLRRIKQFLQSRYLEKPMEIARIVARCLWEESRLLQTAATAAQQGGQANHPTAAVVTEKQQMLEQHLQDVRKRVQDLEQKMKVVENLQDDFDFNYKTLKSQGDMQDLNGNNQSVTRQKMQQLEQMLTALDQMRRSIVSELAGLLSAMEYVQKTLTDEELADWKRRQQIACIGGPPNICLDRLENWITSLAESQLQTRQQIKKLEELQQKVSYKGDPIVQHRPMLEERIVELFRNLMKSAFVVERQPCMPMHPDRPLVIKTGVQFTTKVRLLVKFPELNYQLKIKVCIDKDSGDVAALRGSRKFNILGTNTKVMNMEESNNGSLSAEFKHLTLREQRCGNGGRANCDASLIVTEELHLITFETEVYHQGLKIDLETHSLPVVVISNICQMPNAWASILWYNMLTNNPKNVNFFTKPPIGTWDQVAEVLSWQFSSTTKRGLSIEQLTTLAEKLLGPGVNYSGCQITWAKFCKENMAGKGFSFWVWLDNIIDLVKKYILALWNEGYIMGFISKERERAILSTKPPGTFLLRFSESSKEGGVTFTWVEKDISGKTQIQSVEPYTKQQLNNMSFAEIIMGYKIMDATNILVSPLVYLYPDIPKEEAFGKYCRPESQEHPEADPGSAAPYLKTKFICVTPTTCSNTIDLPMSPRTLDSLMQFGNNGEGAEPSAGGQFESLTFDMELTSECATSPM
Sequence of Paired box protein Pax-6 (Homo sapiens) (P26367 whole entry, looked up): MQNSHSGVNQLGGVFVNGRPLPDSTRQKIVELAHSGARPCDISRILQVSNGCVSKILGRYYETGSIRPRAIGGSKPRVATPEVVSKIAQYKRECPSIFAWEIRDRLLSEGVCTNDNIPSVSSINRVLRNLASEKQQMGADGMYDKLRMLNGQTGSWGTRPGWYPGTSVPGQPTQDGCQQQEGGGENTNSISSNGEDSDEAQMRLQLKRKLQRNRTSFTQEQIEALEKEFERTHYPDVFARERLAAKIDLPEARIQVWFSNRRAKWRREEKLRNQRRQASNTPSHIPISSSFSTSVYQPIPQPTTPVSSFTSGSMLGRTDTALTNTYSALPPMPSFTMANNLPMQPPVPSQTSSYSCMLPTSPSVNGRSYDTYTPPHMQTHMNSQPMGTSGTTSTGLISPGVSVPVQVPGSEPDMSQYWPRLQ
Sequence of Estrogen receptor (Homo sapiens) (P03372 whole entry, looked up, the tested form may be a part): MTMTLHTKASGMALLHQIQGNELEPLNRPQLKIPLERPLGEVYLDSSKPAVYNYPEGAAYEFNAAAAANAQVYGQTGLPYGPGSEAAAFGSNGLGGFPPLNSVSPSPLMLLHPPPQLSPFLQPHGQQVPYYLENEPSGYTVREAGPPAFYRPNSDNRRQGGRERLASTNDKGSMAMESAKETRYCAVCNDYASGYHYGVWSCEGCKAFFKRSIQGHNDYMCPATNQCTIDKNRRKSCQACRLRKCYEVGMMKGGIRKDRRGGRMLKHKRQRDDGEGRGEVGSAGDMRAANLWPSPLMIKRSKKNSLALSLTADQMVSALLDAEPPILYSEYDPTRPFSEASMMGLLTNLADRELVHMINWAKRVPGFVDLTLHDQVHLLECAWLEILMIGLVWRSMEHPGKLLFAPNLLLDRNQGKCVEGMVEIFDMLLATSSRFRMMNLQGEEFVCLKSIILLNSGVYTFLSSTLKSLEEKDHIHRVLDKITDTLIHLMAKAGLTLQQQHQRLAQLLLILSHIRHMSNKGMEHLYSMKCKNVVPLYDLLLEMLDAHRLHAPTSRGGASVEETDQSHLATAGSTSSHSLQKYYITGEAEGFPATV
Sequence of Transcription factor Sp1 (Homo sapiens) (P08047 whole entry, looked up): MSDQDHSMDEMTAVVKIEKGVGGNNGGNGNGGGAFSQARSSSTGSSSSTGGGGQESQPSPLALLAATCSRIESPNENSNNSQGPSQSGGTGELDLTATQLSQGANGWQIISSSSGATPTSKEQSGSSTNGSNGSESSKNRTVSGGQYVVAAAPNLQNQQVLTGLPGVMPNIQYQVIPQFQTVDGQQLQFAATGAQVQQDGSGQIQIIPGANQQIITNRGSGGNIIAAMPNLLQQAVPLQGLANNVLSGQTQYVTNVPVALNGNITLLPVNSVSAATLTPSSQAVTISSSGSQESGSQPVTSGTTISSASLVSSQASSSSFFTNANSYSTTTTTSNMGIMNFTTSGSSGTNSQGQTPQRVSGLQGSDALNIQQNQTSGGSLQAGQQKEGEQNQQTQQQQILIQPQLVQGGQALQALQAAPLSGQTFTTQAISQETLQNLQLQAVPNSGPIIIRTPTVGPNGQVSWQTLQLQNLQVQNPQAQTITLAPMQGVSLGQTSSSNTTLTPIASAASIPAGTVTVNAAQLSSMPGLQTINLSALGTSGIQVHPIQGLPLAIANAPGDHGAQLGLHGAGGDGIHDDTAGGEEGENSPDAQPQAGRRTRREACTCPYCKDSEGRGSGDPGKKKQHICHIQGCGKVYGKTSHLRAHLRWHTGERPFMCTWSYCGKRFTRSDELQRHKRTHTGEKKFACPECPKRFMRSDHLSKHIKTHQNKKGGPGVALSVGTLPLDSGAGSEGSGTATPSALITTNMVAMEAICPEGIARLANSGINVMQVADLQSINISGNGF
Sequence of X-box-binding protein 1 (Homo sapiens) (P17861 whole entry, looked up, the tested form may be a part): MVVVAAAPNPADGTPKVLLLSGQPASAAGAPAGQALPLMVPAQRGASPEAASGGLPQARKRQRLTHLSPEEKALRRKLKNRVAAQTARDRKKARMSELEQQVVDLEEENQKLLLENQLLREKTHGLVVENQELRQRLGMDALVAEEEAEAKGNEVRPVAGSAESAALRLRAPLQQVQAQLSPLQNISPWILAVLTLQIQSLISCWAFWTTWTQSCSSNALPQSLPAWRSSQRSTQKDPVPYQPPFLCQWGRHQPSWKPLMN
Sequence of Steroid hormone receptor ERR1 (Homo sapiens) (P11474 whole entry, looked up, the tested form may be a part): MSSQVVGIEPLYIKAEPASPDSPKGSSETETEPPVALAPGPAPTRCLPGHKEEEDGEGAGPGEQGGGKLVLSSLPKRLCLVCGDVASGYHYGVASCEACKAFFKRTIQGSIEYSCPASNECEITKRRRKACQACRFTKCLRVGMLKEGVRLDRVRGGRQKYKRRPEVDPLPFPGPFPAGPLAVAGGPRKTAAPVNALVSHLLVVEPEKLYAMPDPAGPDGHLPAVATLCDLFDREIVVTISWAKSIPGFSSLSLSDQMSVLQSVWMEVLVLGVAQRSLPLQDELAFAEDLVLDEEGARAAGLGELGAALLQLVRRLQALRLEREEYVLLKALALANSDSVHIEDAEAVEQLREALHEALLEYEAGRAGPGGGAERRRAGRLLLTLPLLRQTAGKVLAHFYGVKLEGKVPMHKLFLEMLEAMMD
Sequence of Androgen receptor (Homo sapiens) (P10275 whole entry, looked up, the tested form may be a part): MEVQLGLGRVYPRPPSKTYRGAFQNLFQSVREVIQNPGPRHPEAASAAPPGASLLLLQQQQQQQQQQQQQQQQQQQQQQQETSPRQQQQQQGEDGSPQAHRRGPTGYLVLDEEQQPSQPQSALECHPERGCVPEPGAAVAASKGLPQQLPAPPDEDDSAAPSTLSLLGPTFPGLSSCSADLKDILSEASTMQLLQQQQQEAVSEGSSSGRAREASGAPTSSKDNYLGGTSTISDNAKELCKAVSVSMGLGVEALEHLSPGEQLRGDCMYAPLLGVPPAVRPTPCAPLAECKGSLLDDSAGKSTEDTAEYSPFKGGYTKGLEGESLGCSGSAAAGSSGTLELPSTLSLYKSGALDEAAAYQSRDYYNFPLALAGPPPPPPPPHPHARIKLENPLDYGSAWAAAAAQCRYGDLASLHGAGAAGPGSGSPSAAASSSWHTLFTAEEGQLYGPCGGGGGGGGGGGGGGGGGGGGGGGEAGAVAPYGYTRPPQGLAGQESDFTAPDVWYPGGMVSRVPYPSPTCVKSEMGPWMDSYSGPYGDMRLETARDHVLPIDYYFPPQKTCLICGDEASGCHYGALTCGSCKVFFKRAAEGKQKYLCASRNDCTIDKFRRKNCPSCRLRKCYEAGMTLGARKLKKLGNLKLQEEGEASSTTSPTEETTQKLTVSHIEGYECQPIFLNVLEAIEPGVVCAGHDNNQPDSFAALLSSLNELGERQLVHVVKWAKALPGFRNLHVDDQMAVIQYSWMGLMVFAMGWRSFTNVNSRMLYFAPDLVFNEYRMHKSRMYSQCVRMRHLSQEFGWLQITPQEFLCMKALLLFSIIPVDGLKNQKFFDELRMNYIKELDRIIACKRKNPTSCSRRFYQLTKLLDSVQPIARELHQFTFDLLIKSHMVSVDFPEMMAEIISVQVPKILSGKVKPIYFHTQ

In the case of `COCc1cnc(C2=NC(C)(C(C)C)C(=O)N2)c(C(=O)O)c1` (stereo unspecified), the result in assay [1], in assay [2], in [3], in assay [4], in assay [5] and in assay [6] was inactive. Further, the molecule was called inactive in [7], in [8], in [9], in assay [10], in assay [11] and in [12]. For the same molecule, the molecule was called inactive in [13], in assay [14] and in assay [15].

For `CCCCOCN(C(=O)CCl)c1c(CC)cccc1CC`, the results for the AC50 in assay [1], in [3] and in assay [16] were 0.888 µM (active), 0.265 µM (active) and 0.5 µM (active), respectively. Further, the result in assay [2], in assay [4], in assay [6], in assay [7], in assay [8] and in assay [9] was inactive. The molecule was classed as inactive in assay [10], in assay [11], in [12], in [13], in assay [17] and in [18]. Also, the outcome in assay [14], in assay [15] and in assay [19] was inactive.

`CC(C)C1(C)N=C(c2ncccc2C(=O)O)NC1=O` (stereo unspecified): the outcome in [1], in [2], in assay [3], in assay [4], in [5] and in assay [6] was inactive. For the same molecule, the outcome in assay [7], in [8], in [9], in assay [10], in [11] and in assay [12] was inactive. Besides, the molecule was classed as inactive in [13], in assay [17], in assay [14] and in [19].

`C=CCOC(=O)C(C)(C)OC(=O)c1cc(-n2c(=O)cc(C(F)(F)F)n(C)c2=O)ccc1Cl`: the outcome in assay [1], in assay [2], in assay [4], in [5], in assay [6] and in assay [7] was inactive. For the same molecule, the molecule was called inactive in assay [8], in [9], in [10], in [11], in assay [12] and in assay [13]. In addition, the call in assay [14] and in [19] was inactive. The AC50 in assay [3] was 1.49 µM (active).

As for `COCC(C)N(C(=O)CCl)c1c(C)csc1C` (stereo unspecified), the result in [2], in assay [4], in assay [5], in [6], in assay [7] and in assay [9] was inactive. The outcome in [10], in [11], in [12], in assay [13], in assay [17] and in assay [14] was inactive. The AC50 was 1.06 µM (active) in [3], 5.88 µM (active) in assay [8] and 1.84 µM (active) in [16].

Turning to `N#Cc1c[nH]cc1-c1cccc2c1OC(F)(F)O2`, the result in [2], in assay [5], in assay [7], in assay [8], in assay [9] and in assay [10] was inactive. Moreover, the molecule was called inactive in assay [11], in assay [12], in assay [13], in [18] and in [19]. Also, the AC50 was 11.6 µM (active) in assay [3]; 13.2 µM (active) in [4]; 3.85 µM (active) in assay [6]; 17.5 µM (active) in assay [16]; 2.84 µM (active) in [17]; 4.63 µM (active) in assay [14].

Turning to `CC1(C)C(C=C(Cl)Cl)C1C(=O)OC(C#N)c1cccc(Oc2ccccc2)c1` (stereo unspecified), the AC50 in assay [1] is 13.1 µM (active); in [3], 2.32 µM (active); in [17], 19.7 µM (active). Also, the result in [2], in [5], in assay [6], in assay [7], in [8] and in assay [9] was inactive. The outcome in assay [10], in [11], in assay [12], in assay [13], in assay [14] and in assay [19] was inactive.

Turning to `COC(=O)NS(=O)(=O)c1ccc(N)cc1`, the outcome in [1], in [2], in assay [4], in assay [5], in [6] and in assay [7] was inactive. The outcome in assay [8], in assay [9], in [10], in assay [11], in [12] and in assay [13] was inactive. Besides, the result in [18] and in assay [14] was inactive. The AC50 in assay [3] was 19.9 µM (active).

As usually defined, the AC50 is the concentration at which the activity in the assay is half-maximal.
